Active and inactive are the calls of the source.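 Rule for the calls: active = blocks over 70% of labeled estradiol binding at 10 µM, or over a set limit at 100 nM; inactive = the rest.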
Target: Estrogen receptor beta (Homo sapiens) (UniProt Q92731)
Test: displacement of fluorescent estrogen from ERbeta – cell-based, Cos7 ERbeta-GFP, flow cytometry, primary screen (AID 1210);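 note: 0% = DMSO vehicle wells and 100% = complete loss of labeled estradiol signal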
Settings: fluorescent estrogen binding, stronger effect = higher value
[1] = ligand binding inhibition, at 0.1 µM

Estrogen receptor beta (Homo sapiens), sequence (Q92731 whole entry, looked up): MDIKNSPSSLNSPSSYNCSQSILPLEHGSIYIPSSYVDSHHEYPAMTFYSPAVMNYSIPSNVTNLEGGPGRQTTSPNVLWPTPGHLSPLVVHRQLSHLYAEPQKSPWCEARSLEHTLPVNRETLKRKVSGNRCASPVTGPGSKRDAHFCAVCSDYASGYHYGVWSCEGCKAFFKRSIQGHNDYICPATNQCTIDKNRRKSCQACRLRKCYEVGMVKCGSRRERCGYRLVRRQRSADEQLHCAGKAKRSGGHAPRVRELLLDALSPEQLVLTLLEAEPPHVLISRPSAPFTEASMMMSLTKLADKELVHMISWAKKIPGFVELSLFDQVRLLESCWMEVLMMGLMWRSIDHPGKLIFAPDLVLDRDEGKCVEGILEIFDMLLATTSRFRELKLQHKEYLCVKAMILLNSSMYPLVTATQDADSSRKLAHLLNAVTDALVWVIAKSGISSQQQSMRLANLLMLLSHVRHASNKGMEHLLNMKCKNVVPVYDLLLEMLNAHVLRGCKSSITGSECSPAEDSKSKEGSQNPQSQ

In the case of `NC(=O)c1c(NC(=O)c2cccs2)sc2c1CCCCCC2`, the inhibition (at 10 µM) is reported as 54% (inactive) and the inhibition [1] is reported as 42%.
In the case of `CCCCCCNC(=O)c1cc(-c2ccco2)nc2ccccc12`, the inhibition (at 10 µM) is reported as 92% (active) and the inhibition [1] is reported as 2%.
With `O=C(CSc1ccc(Cl)cc1)c1ccco1` the inhibition (at 10 µM) was 14% (inactive) and the inhibition [1] was 53%.
For `CCSc1nc2c(cnn2-c2ccc(C)cc2)c(=O)[nH]1`, the inhibition (at 10 µM) was 31% (inactive) and the inhibition [1] was 29%.
`Cc1ccc(-n2nnnc2SCC(=O)Nc2ccc3c(c2)COC3=O)cc1C` was tested, and the inhibition (at 10 µM) was 15% (inactive) and the inhibition [1] was 2%.
In the case of `COc1ccc2c(c1)C1C=CCC1C(c1cc3c(cc1Br)OCO3)N2` (stereo not given), the inhibition (at 10 µM) is reported as 0% (inactive) and the inhibition [1] is reported as 41%.
`Cc1ccc(S(=O)(=O)Cc2ccc(C(=O)O)o2)cc1` was tested, and the inhibition (at 10 µM) was 54% (inactive) and the inhibition [1] was 27%.
`CN(c1ccccc1C(=O)O)S(=O)(=O)c1ccc2c3c(cccc13)C(=O)N2` was tested, and the inhibition (at 10 µM) was 0% (inactive) and the inhibition [1] was 6%.
In the case of `COc1ccc(NC2=CC(c3cccc(OC)c3)N(c3ccc(OC)cc3)C2=O)cc1` (stereo not given), the inhibition (at 10 µM) is reported as 33% (inactive) and the inhibition [1] is reported as 25%.
With `O=c1oc2ccccc2cc1-c1ccc(O)cc1` the inhibition (at 10 µM) was 58% (inactive) and the inhibition [1] was 3%.
`C/C(N)=C(/C#N)C(=O)CSc1nnc(Nc2ccccc2C)s1` was tested, and the inhibition (at 10 µM) was 44% (inactive) and the inhibition [1] was 13%.
In the case of `O=C(CCCn1c(=S)[nH]c2ccccc2c1=O)N1CCN(c2cccc(Cl)c2)CC1`, the inhibition (at 10 µM) is reported as 73% (active) and the inhibition [1] is reported as 28%.
With `O=c1c(C(c2ccc(O)cc2)c2c(O)nc3n(c2=O)CCS3)c(O)nc2n1CCS2` the inhibition (at 10 µM) was 3% (inactive) and the inhibition [1] was 7%.
With `O=C(CSc1nnc(-c2ccc(O)cc2)n1Cc1ccccc1)NNC(=O)c1ccc(Br)cc1` the inhibition (at 10 µM) was 31% (inactive) and the inhibition [1] was 30%.
In the case of `Cc1c(N=Cc2ccc(O)c(Br)c2)cccc1[N+](=O)[O-]`, the inhibition (at 10 µM) is reported as 33% (inactive) and the inhibition [1] is reported as 34%.
